{"source": "paper PMC5515408", "about": "“Sequence-specific DNA binding by MYC/MAX to low-affinity non-E-box motifs”", "note": "Over roughly 5,000 sequences, “log2 normalized fluorescence” has its median near 0.089; the highest 2% begin near 0.81. Shown is part of a subset that was picked to be rich in the highest values."}
{"target": "MYC (p64);MAX (p21), in MYC:MAX (human;human, UniProt P01106-1;P61244-2 1-439;1-151, |)", "sequence (P01106 16-454, chain 1 of 2)": "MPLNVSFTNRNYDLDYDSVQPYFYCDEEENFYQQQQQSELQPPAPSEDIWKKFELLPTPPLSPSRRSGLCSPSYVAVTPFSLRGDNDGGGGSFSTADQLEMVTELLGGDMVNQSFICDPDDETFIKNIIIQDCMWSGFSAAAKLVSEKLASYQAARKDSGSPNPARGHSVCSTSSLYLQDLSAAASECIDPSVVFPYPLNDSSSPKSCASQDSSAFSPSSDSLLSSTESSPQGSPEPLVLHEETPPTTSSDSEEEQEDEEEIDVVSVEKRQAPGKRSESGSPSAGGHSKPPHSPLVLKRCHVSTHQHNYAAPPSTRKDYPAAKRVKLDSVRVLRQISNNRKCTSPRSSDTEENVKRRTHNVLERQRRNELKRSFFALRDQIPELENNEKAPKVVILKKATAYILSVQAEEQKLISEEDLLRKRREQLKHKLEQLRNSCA", "sequence (P61244 other isoform, or with tags, fused parts or gaps |, chain 2 of 2)": "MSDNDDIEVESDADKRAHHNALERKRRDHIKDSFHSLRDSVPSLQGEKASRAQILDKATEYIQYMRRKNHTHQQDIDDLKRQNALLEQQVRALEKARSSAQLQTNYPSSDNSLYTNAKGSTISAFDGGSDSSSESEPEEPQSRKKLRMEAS", "assay": "protein-binding microarray (anti-MAX antibody); PBM: 15 mM Tris-HCl pH 7.5, 100 mM KCl, 0.075% NP40, 7.5 mM beta-mercaptoethanol, 375 ng/ul BSA, 8 ng/ul poly(dA-dT):(dA-dT), 550 ng complex, 60 min, room tempe; high values mean tight binding", "conditions": "protein: recombinant;recombinant; tags: 6xHis;6xHis; copies: 1;1; label: 3' end of printed strand (linker) attached to glass slide; dsDNA, one strand shown", "how_it_was_run": "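Recombinant His-tagged human MYC:MAX or MAX:MAX dimers (550 ng, expressed in E. coli) were incubated for 60 min at room temperature in Tris-KCl buffer, pH 7.5, with NP40, BSA and poly(dA-dT) competitor. The custom Agilent glass array held ~5000 unique 12-nt sequences, each spotted in triplicate and made double-stranded by primer extension. Bound protein was detected with anti-MAX and secondary antibodies and scanned at 543 nm. Binding is reported as log2 normalized fluorescence.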"}
{"sequence": "CCGGCTGAAGGGCAGTATTAATAGCTAAGATTACTATATCGACG", "binding signal": "-0.0227 log2 normalized fluorescence"}
{"sequence": "CCGGCTGAAGACCTGTATTAATAGCTAAGATTACTATATCGACG", "binding signal": "0.0334 log2 normalized fluorescence"}
{"sequence": "CCGGCACGCACGTGGTATTAATAGCTAAGATTACTATATCGACG", "binding signal": "0.838 log2 normalized fluorescence"}
{"sequence": "CCGGCTGACCTCCCGTATTAATAGCTAAGATTACTATATCGACG", "binding signal": "0.167 log2 normalized fluorescence"}
{"sequence": "CCGGCAAGTTTAAGCCGTTAATAGCTAAGATTACTATATCGACG", "binding signal": "0.00903 log2 normalized fluorescence"}
{"sequence": "CCGGCTGCCACGTGTTATTAATAGCTAAGATTACTATATCGACG", "binding signal": "0.969 log2 normalized fluorescence"}
{"sequence": "CCGGCTGACAAGTGGGATTAATAGCTAAGATTACTATATCGACG", "binding signal": "0.302 log2 normalized fluorescence"}
{"sequence": "CCGGCTGAGACCTGCTATTAATAGCTAAGATTACTATATCGACG", "binding signal": "-0.0388 log2 normalized fluorescence"}
{"sequence": "CCGGCTGAACAAGGGTATTAATAGCTAAGATTACTATATCGACG", "binding signal": "0.093 log2 normalized fluorescence"}
{"sequence": "CCGGCTTACACGTGGTATTAATAGCTAAGATTACTATATCGACG", "binding signal": "0.847 log2 normalized fluorescence"}
{"sequence": "CCGGCTGAAATGCCGTATTAATAGCTAAGATTACTATATCGACG", "binding signal": "0.0989 log2 normalized fluorescence"}
{"sequence": "CCGGCGTGCACGTGGTATTAATAGCTAAGATTACTATATCGACG", "binding signal": "0.856 log2 normalized fluorescence"}
{"sequence": "CCGGCTCACACGAGGTTTTAATAGCTAAGATTACTATATCGACG", "binding signal": "0.866 log2 normalized fluorescence"}
{"sequence": "CCGGCTGAGGGTCGGTATTAATAGCTAAGATTACTATATCGACG", "binding signal": "0.137 log2 normalized fluorescence"}
{"sequence": "CCGGCTGAGTGACAGTATTAATAGCTAAGATTACTATATCGACG", "binding signal": "0.00932 log2 normalized fluorescence"}
{"sequence": "CCGGCTATCACGTGGTATTAATAGCTAAGATTACTATATCGACG", "binding signal": "0.71 log2 normalized fluorescence"}
{"sequence": "CCGGCCGACACGTGATATTAATAGCTAAGATTACTATATCGACG", "binding signal": "0.927 log2 normalized fluorescence"}
{"sequence": "CCGGCCGACACGCGGTTTTAATAGCTAAGATTACTATATCGACG", "binding signal": "0.82 log2 normalized fluorescence"}
{"sequence": "CCGGCTGACAACTGGTTTTAATAGCTAAGATTACTATATCGACG", "binding signal": "0.195 log2 normalized fluorescence"}
{"sequence": "CCGGCTGAACGGACGTATTAATAGCTAAGATTACTATATCGACG", "binding signal": "0.0519 log2 normalized fluorescence"}
{"sequence": "CCGGCAGACACGTGGTCTTAATAGCTAAGATTACTATATCGACG", "binding signal": "0.904 log2 normalized fluorescence"}
{"sequence": "CCGGCTGACACGTGCGCTTAATAGCTAAGATTACTATATCGACG", "binding signal": "0.633 log2 normalized fluorescence"}
{"sequence": "CCGGCTGACTTCAGGTATTAATAGCTAAGATTACTATATCGACG", "binding signal": "0.148 log2 normalized fluorescence"}
{"sequence": "CCGGCTGAAACCAAGTATTAATAGCTAAGATTACTATATCGACG", "binding signal": "0.0737 log2 normalized fluorescence"}
{"sequence": "CCGGCTACTACGTGGTATTAATAGCTAAGATTACTATATCGACG", "binding signal": "0.34 log2 normalized fluorescence"}
{"sequence": "CCGGCTGACACGTGGTGTTAATAGCTAAGATTACTATATCGACG", "binding signal": "0.534 log2 normalized fluorescence"}
{"sequence": "CCGGCTGACACGTGGTCTTAATAGCTAAGATTACTATATCGACG", "binding signal": "1.02 log2 normalized fluorescence"}
{"sequence": "CCGGCTGAAGGCCCGTATTAATAGCTAAGATTACTATATCGACG", "binding signal": "0.0982 log2 normalized fluorescence"}
{"sequence": "CCGGCTGAGCATATGTATTAATAGCTAAGATTACTATATCGACG", "binding signal": "0.395 log2 normalized fluorescence"}
{"sequence": "CCGGCTGACGACAAGTATTAATAGCTAAGATTACTATATCGACG", "binding signal": "0.0769 log2 normalized fluorescence"}
{"sequence": "CCGGCTGACACGTGGGGTTAATAGCTAAGATTACTATATCGACG", "binding signal": "1 log2 normalized fluorescence"}
{"sequence": "CCGGCTGACACGTAGCATTAATAGCTAAGATTACTATATCGACG", "binding signal": "0.484 log2 normalized fluorescence"}
{"sequence": "CCGGCTGATCCCCCGTATTAATAGCTAAGATTACTATATCGACG", "binding signal": "0.0512 log2 normalized fluorescence"}
{"sequence": "CCGGCTGACACGTGACATTAATAGCTAAGATTACTATATCGACG", "binding signal": "0.756 log2 normalized fluorescence"}
{"sequence": "CCGGCAGAAACGTGTTATTAATAGCTAAGATTACTATATCGACG", "binding signal": "0.573 log2 normalized fluorescence"}
{"sequence": "CCGGCGATCACGTGGTATTAATAGCTAAGATTACTATATCGACG", "binding signal": "0.946 log2 normalized fluorescence"}
{"sequence": "CCGGCATCCACGTGGTATTAATAGCTAAGATTACTATATCGACG", "binding signal": "0.471 log2 normalized fluorescence"}
{"sequence": "CCGGCTGCCATGTGGTTTTAATAGCTAAGATTACTATATCGACG", "binding signal": "0.633 log2 normalized fluorescence"}
{"sequence": "CCGGCTGAGGGCTTGTATTAATAGCTAAGATTACTATATCGACG", "binding signal": "0.0447 log2 normalized fluorescence"}
{"sequence": "CCGGCCGACACGGCGTATTAATAGCTAAGATTACTATATCGACG", "binding signal": "0.161 log2 normalized fluorescence"}
{"sequence": "CCGGCTGAAAGGTCGTATTAATAGCTAAGATTACTATATCGACG", "binding signal": "0.0812 log2 normalized fluorescence"}
{"sequence": "CCGGCTTTCACGTGGTATTAATAGCTAAGATTACTATATCGACG", "binding signal": "0.847 log2 normalized fluorescence"}
{"sequence": "CCGGCTGAGATGCTGTATTAATAGCTAAGATTACTATATCGACG", "binding signal": "-0.0512 log2 normalized fluorescence"}
{"sequence": "CCGGCTGAATTACCGTATTAATAGCTAAGATTACTATATCGACG", "binding signal": "0.041 log2 normalized fluorescence"}
{"sequence": "CCGGCAGACACGAGGTATTAATAGCTAAGATTACTATATCGACG", "binding signal": "0.93 log2 normalized fluorescence"}
{"sequence": "CCGGCAGCCACGTTGTATTAATAGCTAAGATTACTATATCGACG", "binding signal": "0.643 log2 normalized fluorescence"}
{"sequence": "CCGGCTGACACGTGCACTTAATAGCTAAGATTACTATATCGACG", "binding signal": "0.88 log2 normalized fluorescence"}
{"sequence": "CCGGCTGACACGAGATATTAATAGCTAAGATTACTATATCGACG", "binding signal": "0.491 log2 normalized fluorescence"}
{"sequence": "CCGGCTGACAGTCGGTATTAATAGCTAAGATTACTATATCGACG", "binding signal": "0.0326 log2 normalized fluorescence"}
{"sequence": "CCGGCTGACACGTGGAATTAATAGCTAAGATTACTATATCGACG", "binding signal": "0.698 log2 normalized fluorescence"}
{"sequence": "CCGGCTGACCTGACGTATTAATAGCTAAGATTACTATATCGACG", "binding signal": "0.202 log2 normalized fluorescence"}
{"sequence": "CCGGCTTACATGTGGTATTAATAGCTAAGATTACTATATCGACG", "binding signal": "0.625 log2 normalized fluorescence"}
{"sequence": "CCGGCTGACACGACATATTAATAGCTAAGATTACTATATCGACG", "binding signal": "0.459 log2 normalized fluorescence"}
